Legend:
Test in all cases: DAPPL (digital affinity profiling via proximity ligation, sequencing); 10 mM Tris-HCl pH 7.5, 50 mM NaCl, 1 mM DTT, 4% glycerol, room temperature, 30 min; GST-TFs on glutathione beads, 16-mer random dsDNA library, 0.1% formaldehyde crosslink after washing; high values mean tight binding
FEV = target: T1, FEV (Homo sapiens, UniProt Q99581 1-238); conditions: protein: recombinant; tags: N-terminal GST; dsDNA, one strand shown
T1 sequence: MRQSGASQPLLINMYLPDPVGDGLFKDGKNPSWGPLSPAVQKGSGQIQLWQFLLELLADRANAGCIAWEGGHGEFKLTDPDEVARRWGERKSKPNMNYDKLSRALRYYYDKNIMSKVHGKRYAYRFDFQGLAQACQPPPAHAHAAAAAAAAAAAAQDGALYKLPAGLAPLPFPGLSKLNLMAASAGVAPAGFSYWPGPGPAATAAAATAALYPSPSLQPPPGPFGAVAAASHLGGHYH
How it was run: (§1)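 Binding signal is each hexamer's read frequency for a factor divided by its frequency in the tag-only sample. The factors were GST-fused human transcription factors from yeast, captured on glutathione beads, DNA-barcoded and pooled with that sample. Pools were incubated with 200 nmole of a random double-stranded 16-mer DNA library in Tris/NaCl/DTT/glycerol buffer at room temperature for 30 min, then washed, crosslinked with 0.1% formaldehyde, proximity-ligated with BsaI/T4 ligase (1 h, 37 °C), PCR-amplified and sequenced on an Illumina NextSeq500.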

ETV5 = ETV5 (Homo sapiens, UniProt P41161 1-510); conditions: protein: recombinant; tags: N-terminal GST; dsDNA, one strand shown
How it was run: as §1

HSF1 = HSF1 (Homo sapiens, UniProt Q00613 1-529); conditions: protein: recombinant; tags: N-terminal GST; chain copies: 3; dsDNA, one strand shown
How it was run: as §1

SPIC = target: T2, SPIC (Homo sapiens, UniProt Q8N5J4 1-248); conditions: protein: recombinant; tags: N-terminal GST; dsDNA, one strand shown
T2 sequence: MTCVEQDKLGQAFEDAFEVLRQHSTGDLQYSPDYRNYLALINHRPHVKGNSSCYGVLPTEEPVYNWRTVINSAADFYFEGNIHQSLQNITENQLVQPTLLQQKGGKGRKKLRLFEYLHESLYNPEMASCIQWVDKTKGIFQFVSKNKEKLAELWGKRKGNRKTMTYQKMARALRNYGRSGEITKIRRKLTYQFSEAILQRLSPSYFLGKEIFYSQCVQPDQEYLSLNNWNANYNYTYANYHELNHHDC
How it was run: as §1

ELF4 = ELF4 (Homo sapiens, UniProt Q99607 1-663); conditions: protein: recombinant; tags: N-terminal GST; dsDNA, one strand shown
How it was run: as §1

ELK4 = target: T3, ELK4 (Homo sapiens, UniProt P28324-2 1-405); conditions: protein: recombinant; tags: N-terminal GST; dsDNA, one strand shown
T3 sequence: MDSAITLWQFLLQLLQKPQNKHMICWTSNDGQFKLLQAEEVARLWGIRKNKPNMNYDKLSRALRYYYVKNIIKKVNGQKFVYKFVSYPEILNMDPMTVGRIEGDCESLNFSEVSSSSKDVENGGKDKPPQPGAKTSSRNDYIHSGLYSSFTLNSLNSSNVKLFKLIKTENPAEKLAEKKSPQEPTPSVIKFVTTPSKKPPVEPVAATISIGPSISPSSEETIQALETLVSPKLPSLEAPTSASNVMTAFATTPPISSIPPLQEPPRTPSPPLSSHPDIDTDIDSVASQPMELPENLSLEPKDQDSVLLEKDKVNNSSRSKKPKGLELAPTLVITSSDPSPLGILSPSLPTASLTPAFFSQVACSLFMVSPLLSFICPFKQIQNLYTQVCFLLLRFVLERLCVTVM
How it was run: as §1

ETV2 = target: T4, ETV2 (Homo sapiens, UniProt O00321 1-342); conditions: protein: recombinant; tags: N-terminal GST; dsDNA, one strand shown
T4 sequence: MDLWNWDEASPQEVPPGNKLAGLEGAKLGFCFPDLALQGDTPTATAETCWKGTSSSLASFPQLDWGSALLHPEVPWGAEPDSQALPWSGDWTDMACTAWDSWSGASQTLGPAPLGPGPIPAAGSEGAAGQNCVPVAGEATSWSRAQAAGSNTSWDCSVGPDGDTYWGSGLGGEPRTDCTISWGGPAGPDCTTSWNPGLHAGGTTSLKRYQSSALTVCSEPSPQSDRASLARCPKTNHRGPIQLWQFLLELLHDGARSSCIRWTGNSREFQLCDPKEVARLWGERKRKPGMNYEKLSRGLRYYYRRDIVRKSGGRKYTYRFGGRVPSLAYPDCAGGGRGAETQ
How it was run: as §1

ELF3 = target: T5, ELF3 (Homo sapiens, UniProt P78545 1-371); conditions: protein: recombinant; tags: N-terminal GST; dsDNA, one strand shown
T5 sequence: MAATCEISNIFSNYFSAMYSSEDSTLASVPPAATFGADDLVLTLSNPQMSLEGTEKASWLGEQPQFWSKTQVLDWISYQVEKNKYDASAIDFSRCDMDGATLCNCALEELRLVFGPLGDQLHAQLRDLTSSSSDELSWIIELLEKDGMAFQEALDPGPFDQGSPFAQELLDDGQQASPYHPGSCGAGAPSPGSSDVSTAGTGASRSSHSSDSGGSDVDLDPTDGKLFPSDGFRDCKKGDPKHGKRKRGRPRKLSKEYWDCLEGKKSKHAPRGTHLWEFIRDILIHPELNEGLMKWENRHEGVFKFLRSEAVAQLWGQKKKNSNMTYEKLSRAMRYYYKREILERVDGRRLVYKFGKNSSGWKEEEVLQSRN
How it was run: as §1

CRX = CRX (Homo sapiens, UniProt O43186 1-299); conditions: protein: recombinant; tags: N-terminal GST; dsDNA, one strand shown
How it was run: as §1

ETV1 = ETV1 (Homo sapiens, UniProt P50549 1-477); conditions: protein: recombinant; tags: N-terminal GST; dsDNA, one strand shown
How it was run: as §1

ERF = target: T6, ERF (Homo sapiens, UniProt P50548 1-548); conditions: protein: recombinant; tags: N-terminal GST; dsDNA, one strand shown
T6 sequence: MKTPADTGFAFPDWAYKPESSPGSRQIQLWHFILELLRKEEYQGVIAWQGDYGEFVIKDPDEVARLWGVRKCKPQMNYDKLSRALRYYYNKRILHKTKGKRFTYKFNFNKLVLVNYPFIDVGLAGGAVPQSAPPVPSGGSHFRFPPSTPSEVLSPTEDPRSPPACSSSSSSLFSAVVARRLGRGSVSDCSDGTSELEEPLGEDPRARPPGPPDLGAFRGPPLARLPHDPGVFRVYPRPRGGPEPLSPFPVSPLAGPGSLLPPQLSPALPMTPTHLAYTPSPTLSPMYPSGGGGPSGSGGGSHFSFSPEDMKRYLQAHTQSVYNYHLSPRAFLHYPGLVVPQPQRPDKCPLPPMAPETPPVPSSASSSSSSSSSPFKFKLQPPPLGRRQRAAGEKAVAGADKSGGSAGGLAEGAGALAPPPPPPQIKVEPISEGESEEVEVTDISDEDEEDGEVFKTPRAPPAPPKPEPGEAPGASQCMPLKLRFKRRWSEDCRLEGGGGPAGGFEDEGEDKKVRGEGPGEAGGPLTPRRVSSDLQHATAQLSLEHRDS
How it was run: as §1

ETV3L = target: T7, ETV3L (Homo sapiens, UniProt Q6ZN32 1-361); conditions: protein: recombinant; tags: N-terminal GST; dsDNA, one strand shown
T7 sequence: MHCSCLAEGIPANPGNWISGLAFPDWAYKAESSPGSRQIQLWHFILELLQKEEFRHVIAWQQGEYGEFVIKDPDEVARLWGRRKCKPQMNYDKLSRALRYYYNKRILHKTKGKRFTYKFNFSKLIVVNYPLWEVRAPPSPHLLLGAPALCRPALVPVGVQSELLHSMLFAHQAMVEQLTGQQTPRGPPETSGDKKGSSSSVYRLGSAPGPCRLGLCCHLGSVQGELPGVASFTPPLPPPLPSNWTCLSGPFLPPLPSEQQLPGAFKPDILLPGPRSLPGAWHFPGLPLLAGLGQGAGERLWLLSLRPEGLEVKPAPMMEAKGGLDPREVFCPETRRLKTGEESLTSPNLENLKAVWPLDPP
How it was run: as §1

ETS2 = target: T8, ETS2 (Homo sapiens, UniProt P15036 1-469); conditions: protein: recombinant; tags: N-terminal GST; dsDNA, one strand shown
T8 sequence: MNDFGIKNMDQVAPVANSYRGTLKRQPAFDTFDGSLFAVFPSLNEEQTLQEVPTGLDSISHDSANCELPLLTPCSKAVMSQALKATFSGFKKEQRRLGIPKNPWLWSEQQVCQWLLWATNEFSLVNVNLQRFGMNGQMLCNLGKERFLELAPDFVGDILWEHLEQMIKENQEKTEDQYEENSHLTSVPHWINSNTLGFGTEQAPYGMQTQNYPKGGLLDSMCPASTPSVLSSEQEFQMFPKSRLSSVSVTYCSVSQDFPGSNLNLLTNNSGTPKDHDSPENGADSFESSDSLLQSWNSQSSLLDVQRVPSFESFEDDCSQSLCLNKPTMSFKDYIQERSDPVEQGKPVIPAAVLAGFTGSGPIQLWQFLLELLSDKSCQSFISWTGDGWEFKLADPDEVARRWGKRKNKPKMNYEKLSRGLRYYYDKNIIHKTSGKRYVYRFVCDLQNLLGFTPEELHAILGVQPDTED
How it was run: as §1

SPDEF = target: T9, SPDEF (Homo sapiens, UniProt O95238 1-335); conditions: protein: recombinant; tags: N-terminal GST; dsDNA, one strand shown
T9 sequence: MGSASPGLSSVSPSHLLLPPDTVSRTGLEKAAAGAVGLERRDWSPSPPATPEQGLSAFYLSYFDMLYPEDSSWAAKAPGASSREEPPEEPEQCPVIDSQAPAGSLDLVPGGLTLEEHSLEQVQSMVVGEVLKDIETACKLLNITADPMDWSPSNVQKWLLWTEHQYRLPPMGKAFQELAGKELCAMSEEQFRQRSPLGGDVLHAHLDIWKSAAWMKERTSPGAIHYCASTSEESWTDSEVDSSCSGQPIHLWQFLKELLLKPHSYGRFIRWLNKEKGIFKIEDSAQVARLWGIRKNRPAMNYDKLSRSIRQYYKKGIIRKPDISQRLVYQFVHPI
How it was run: as §1

ETV7 = target: T10, ETV7 (Homo sapiens, UniProt Q9Y603 1-341); conditions: protein: recombinant; tags: N-terminal GST; dsDNA, one strand shown
T10 sequence: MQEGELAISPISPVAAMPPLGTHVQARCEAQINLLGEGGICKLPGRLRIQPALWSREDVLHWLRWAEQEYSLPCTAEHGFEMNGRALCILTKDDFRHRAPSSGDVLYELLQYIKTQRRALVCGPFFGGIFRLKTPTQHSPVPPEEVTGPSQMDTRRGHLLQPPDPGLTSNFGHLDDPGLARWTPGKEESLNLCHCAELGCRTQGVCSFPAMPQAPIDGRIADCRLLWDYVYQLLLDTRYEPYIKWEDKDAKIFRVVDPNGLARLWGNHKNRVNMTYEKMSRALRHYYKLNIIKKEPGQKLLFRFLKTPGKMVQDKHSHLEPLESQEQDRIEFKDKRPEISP
How it was run: as §1

ELF5 = target: T11, ELF5 (Homo sapiens, UniProt Q9UKW6-2 1-255); conditions: protein: recombinant; tags: N-terminal GST; dsDNA, one strand shown
T11 sequence: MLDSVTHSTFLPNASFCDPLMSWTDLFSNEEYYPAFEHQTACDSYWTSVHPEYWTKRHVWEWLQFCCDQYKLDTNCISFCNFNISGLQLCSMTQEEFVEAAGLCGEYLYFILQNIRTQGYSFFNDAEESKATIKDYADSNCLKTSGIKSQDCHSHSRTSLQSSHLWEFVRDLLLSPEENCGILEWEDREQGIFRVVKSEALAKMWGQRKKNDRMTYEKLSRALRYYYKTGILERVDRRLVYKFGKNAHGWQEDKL
How it was run: as §1

ETV3 = target: T12, ETV3 (Homo sapiens, UniProt P41162-2 1-143); conditions: protein: recombinant; tags: N-terminal GST; dsDNA, one strand shown
T12 sequence: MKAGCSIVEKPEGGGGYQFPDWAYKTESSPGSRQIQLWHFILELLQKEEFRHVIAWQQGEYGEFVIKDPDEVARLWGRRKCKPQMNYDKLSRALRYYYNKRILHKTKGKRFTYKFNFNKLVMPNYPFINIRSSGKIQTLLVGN
How it was run: as §1

ETV6 = ETV6 (Homo sapiens, UniProt P41212 1-452); conditions: protein: recombinant; tags: N-terminal GST; dsDNA, one strand shown
How it was run: as §1

ETV5, sequence (P41161 whole entry): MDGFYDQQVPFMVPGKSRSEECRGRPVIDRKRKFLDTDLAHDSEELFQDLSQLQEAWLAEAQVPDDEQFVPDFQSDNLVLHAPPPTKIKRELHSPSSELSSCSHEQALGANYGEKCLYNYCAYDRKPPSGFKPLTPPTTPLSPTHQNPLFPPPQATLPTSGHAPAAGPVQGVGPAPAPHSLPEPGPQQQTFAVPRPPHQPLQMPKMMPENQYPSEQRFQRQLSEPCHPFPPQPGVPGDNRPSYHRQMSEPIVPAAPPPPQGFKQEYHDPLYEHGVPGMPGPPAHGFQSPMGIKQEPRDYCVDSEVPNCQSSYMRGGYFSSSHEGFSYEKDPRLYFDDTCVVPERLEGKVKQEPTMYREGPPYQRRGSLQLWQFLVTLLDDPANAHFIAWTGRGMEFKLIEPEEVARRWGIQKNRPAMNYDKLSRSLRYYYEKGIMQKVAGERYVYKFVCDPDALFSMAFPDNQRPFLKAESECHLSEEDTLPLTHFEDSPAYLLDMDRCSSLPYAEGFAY
HSF1, sequence (Q00613 whole entry): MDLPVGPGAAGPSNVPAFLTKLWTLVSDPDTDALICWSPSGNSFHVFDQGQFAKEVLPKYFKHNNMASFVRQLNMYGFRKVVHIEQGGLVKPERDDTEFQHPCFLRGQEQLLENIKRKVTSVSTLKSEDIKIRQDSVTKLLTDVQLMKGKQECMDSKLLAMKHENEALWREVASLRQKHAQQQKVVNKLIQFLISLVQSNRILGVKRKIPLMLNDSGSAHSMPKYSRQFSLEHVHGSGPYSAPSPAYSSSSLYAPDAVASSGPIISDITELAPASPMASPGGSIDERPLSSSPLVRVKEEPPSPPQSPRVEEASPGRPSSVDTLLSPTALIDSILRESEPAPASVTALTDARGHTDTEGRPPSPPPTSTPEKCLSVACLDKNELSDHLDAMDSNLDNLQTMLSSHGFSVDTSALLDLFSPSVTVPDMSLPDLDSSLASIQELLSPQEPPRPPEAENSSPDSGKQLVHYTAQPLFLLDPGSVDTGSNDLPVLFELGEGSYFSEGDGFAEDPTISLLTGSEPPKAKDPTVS
ELF4, sequence (Q99607 whole entry): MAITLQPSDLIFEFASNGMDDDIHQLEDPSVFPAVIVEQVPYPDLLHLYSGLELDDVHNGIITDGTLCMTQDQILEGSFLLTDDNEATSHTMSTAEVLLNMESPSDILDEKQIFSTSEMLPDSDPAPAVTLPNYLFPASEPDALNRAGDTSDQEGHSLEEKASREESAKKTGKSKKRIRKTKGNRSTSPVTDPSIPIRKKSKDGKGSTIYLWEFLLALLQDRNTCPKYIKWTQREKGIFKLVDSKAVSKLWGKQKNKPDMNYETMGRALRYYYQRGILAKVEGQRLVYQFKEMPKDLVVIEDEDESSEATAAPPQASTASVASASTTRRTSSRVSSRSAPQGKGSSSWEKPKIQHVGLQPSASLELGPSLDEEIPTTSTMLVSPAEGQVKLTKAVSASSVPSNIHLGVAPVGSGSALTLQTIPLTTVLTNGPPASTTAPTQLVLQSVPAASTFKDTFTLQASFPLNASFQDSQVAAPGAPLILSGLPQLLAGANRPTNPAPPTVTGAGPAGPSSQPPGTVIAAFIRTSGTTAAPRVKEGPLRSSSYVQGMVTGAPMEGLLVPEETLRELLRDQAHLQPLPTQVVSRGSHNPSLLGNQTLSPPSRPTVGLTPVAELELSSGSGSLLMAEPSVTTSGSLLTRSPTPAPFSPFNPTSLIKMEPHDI
CRX, sequence (O43186 whole entry): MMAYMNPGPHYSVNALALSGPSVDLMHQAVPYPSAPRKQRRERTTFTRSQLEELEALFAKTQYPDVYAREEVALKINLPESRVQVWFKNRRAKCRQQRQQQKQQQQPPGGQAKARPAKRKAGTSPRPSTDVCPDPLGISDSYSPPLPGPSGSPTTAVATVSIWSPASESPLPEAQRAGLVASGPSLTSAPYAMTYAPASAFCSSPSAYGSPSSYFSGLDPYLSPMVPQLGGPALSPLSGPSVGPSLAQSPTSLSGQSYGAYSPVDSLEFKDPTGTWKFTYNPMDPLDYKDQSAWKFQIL
ETV6, sequence (P41212 whole entry): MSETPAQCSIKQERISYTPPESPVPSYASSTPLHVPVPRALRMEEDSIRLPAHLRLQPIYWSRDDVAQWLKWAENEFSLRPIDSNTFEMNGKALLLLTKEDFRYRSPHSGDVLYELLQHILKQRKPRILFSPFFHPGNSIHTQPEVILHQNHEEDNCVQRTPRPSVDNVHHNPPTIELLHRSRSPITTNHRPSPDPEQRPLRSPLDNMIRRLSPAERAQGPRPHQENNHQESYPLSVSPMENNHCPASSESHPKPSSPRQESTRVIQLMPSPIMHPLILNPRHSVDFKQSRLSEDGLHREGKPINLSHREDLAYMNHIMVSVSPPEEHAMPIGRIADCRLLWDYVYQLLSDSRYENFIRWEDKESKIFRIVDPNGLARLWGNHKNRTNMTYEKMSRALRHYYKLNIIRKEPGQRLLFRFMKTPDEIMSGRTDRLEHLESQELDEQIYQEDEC
ETV1, sequence (P50549 whole entry): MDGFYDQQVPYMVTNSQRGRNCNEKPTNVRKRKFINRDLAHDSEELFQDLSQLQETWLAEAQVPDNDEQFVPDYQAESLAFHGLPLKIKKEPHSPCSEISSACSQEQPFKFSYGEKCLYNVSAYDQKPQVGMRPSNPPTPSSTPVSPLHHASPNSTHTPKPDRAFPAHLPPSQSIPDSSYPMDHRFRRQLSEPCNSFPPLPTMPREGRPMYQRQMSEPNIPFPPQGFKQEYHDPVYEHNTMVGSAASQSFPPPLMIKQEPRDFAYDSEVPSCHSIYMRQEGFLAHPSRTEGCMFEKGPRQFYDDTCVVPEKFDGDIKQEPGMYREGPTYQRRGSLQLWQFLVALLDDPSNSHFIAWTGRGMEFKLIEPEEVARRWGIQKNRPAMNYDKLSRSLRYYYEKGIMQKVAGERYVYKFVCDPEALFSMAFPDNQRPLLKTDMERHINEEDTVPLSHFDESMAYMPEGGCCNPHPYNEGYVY

## CTTACT
FEV
  binding signal: 1.17 fold enrichment (6-mer frequency, TF over GST control)
ETV5
  binding signal: 1.28 fold enrichment (6-mer frequency, TF over GST control)
HSF1
  binding signal: 1.34 fold enrichment (6-mer frequency, TF over GST control)
SPIC
  binding signal: 1.1 fold enrichment (6-mer frequency, TF over GST control)
ELF4
  binding signal: 1.36 fold enrichment (6-mer frequency, TF over GST control)
ELK4
  binding signal: 1.12 fold enrichment (6-mer frequency, TF over GST control)
ETV2
  binding signal: 1.39 fold enrichment (6-mer frequency, TF over GST control)
ELF3
  binding signal: 1.24 fold enrichment (6-mer frequency, TF over GST control)
CRX
  binding signal: 1.58 fold enrichment (6-mer frequency, TF over GST control)
ETV1
  binding signal: 1.23 fold enrichment (6-mer frequency, TF over GST control)
ERF
  binding signal: 1.32 fold enrichment (6-mer frequency, TF over GST control)
ETV3L
  binding signal: 1.22 fold enrichment (6-mer frequency, TF over GST control)
ETS2
  binding signal: 1.26 fold enrichment (6-mer frequency, TF over GST control)
SPDEF
  binding signal: 1.21 fold enrichment (6-mer frequency, TF over GST control)
ETV7
  binding signal: 1.18 fold enrichment (6-mer frequency, TF over GST control)
ELF5
  binding signal: 1.3 fold enrichment (6-mer frequency, TF over GST control)
ETV3
  binding signal: 1.27 fold enrichment (6-mer frequency, TF over GST control)
ETV6
  binding signal: 1.3 fold enrichment (6-mer frequency, TF over GST control)

Reference: article PMC7862700, “An all-to-all approach to the identification of sequence-specific readers for epigenetic DNA modifications on cytosine”
